In PubChem BioAssay AID1159580 (chemical genetic matrix, 2015):
“And” between values parts separate entries of the source, which are not always exact repeats. Equal entries are not always repeated. About 2,000 (36%) of roughly 5,500 compounds were called active. Roughly 18% stayed inconclusive and do not appear here. No stated cut-off is given here; in the data, active means normalized growth mostly below about 0.91 (no sharp cut-off); inconclusive means no clear call, values can overlap the other calls; inactive means mostly above about 0.92. Some of the results follow.

Assay: chemical genetic growth profiling, strain panel (AID 1159580);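 further: tested at 20 µM; growth read once vehicle control cultures reached saturation at 30 °C; 1 = growth at the plate median or of vehicle wells; lower values mean less growth of the strain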
Conditions: S. cerevisiae deletion strains, growth OD

Measured: normalized growth

O=c1cc[nH]c(=S)[nH]1
inactive: locus YAL013W, strain DEP1, active compounds read low 1.03 | locus YAL021C, strain ccr4, active compounds read low 1.03 | locus YAL026C, strain drs2, active compounds read low 0.987 | locus YAL030W, strain snc1, active compounds read low 1 | locus YBL061C, strain skt5, active compounds read low 1 | locus YBR009C, strain hhf1, active compounds read low 0.964 | locus YBR021W, strain FUR4, active compounds read low 1.02 | locus YBR023C, strain chs3, active compounds read low 1.01 | locus YBR171W, strain sec66, active compounds read low 1.01 | locus YBR229C, strain ROT2, active compounds read low 1.01 | locus YBR231C, strain swc5, active compounds read low 1.02 | locus YBR279W, strain paf1, active compounds read low 0.997 | locus YCL011C, strain gbp2, active compounds read low 0.997 | locus YCL016C, strain dcc1, active compounds read low 1 | locus YCL029C, strain bik1, active compounds read low 1.01 | locus YCL061C, strain MRC1, active compounds read low 1.03 | locus YCL069W, strain vba3, active compounds read low 1.01 | locus YCR088W, strain abp1, active compounds read low 1.01 | locus YDL005C, strain med2, active compounds read low 1.04 | locus YDL035C, strain GPR1, active compounds read low 1.02 | locus YDL040C, strain nat1, active compounds read low 1.01 | locus YDL074C, strain BRE1, active compounds read low 1.03 | locus YDL101C, strain DUN1, active compounds read low 1.03 | locus YDL134C, strain PPH21, active compounds read low 1.02 | locus YDL185W, strain tfp1, active compounds read low 1.01 | locus YDL192W, strain arf1, active compounds read low 1.02 | locus YDR001C, strain nth1, active compounds read low 1 | locus YDR069C, strain doa4, active compounds read low 1.04 | locus YDR101C, strain arx1, active compounds read low 1.01 | locus YDR137W, strain rgp1, active compounds read low 1.04 | locus YDR150W, strain NUM1, active compounds read low 1.01 | locus YDR159W, strain sac3, active compounds read low 1.02 | locus YDR162C, strain NBP2, active compounds read low 1.02 | locus YDR195W, strain ref2 1.03 | locus YDR297W, strain sur2, active compounds read low 1.01 | locus YDR318W, strain mcm21, active compounds read low 1.03 | locus YDR334W, strain swr1, active compounds read low 1 | locus YDR335W, strain msn5, active compounds read low 1.01 | locus YDR388W, active compounds read low 1 | locus YDR392W, strain spt3, active compounds read low 0.962 | locus YDR502C, strain sam2, active compounds read low 1.03 | locus YEL003W, strain gim4, active compounds read low 1 | locus YEL037C, strain rad23, active compounds read low 0.991 | locus YEL061C, strain CIN8 (second series), active compounds read low 1 | locus YEL061C, strain CIN8, active compounds read low 1.01 | locus YER015W, strain faa2, active compounds read low 1.01 | locus YER016W, strain bim1, active compounds read low 1.01 | locus YER110C, active compounds read low 1 | locus YER111C, strain swi4, active compounds read low 1.01 | locus YER155C, strain BEM2 (second series), active compounds read low 1.04 | locus YER155C, strain BEM2, active compounds read low 1.01 | locus YER167W, strain BCK2, active compounds read low 1.02 | locus YFR010W, strain ubp6, active compounds read low 0.997 | locus YGL078C, strain dbp3, active compounds read low 1.01 | locus YGL086W, strain mad1, active compounds read low 1 | locus YGL167C, strain pmr1, active compounds read low 1 | locus YGL173C, strain kem1, active compounds read low 1.01 | locus YGL227W, strain vid30, active compounds read low 1.01 | locus YGL240W, strain doc1, active compounds read low 1.07 | locus YGL248W, strain PDE1, active compounds read low 1.01 | locus YGL253W, strain hxk2, active compounds read low 1.03 | locus YGR078C, strain PAC10, active compounds read low 1.03 | locus YGR135W, strain pre9, active compounds read low 1.02 | locus YGR229C, strain SMI1, active compounds read low 1.03 | locus YGR252W, strain gcn5, active compounds read low 1.09 | locus YHR013C, strain ard1, active compounds read low 1.04 | locus YHR027C, strain rpn1, active compounds read low 1 | locus YHR030C, strain SLT2, active compounds read low 1.02 and 0.995 | locus YHR079C, strain IRE1 (second series), active compounds read low 0.999 | locus YHR079C, strain IRE1, active compounds read low 1.01 | locus YHR094C, strain hxt1, active compounds read low 0.983 | locus YHR129C, strain ARP1, active compounds read low 1.01 | locus YHR142W, strain chs7, active compounds read low 0.987 | locus YHR200W, strain rpn10, active compounds read low 1.02 | locus YIL066C, strain RNR3, active compounds read low 1.03 | locus YIL073C, strain SPO22, active compounds read low 1.03 | locus YIL125W, strain kgd1, active compounds read low 1.01 | locus YIR030C, strain dcg1, active compounds read low 1.01 | locus YJL092W, strain hpr5, active compounds read low 1 | locus YJL095W, strain BCK1 (second series), active compounds read low 1.01 | locus YJL095W, strain BCK1, active compounds read low 1.04 and 1.01 | locus YJL115W, strain asf1, active compounds read low 1.01 | locus YJL129C, strain trk1, active compounds read low 1.01 | locus YJL134W, strain LCB3, active compounds read low 1.01 | locus YJL154C, strain vps35, active compounds read low 1.01 | locus YJL164C, strain tpk1, active compounds read low 0.983 | locus YJL166W, strain qcr8, active compounds read low 1.03 | locus YJL168C, strain set2, active compounds read low 0.997 | locus YJL187C, strain SWE1 (second series), active compounds read low 1.04 | locus YJL187C, strain SWE1, active compounds read low 1.01 | locus YJR043C, strain POL32, active compounds read low 1.02 | locus YJR066W, strain TOR1, active compounds read low 0.917
